A selection: hits, their analogues and other compounds. The true share with any hit is near 14%.
LASV entry inh: blocks Lassa virus binding to or entry into cells; Potency, µM (top dose mostly 37.9 µM), inactives show top-dose activity change, negative = inhibition, most hits filed as inhibitors; 300,000 tested, 1.2% active; Lassa virus pseudotype entry inhibition, cell reporter; calls by dose curve; tested in HEK293 cells; note: potency is the fitted concentration of half-maximal effect; nearly all actives have a fitted effect of over 50% in size
HCV inh: HCV inhibition. Huh7.5.1 HCVcc-Cre infection, luciferase reporter, 44 h. Potency, µM (titrated, usually from 41.8 µM), without a hit: at the top dose activity change, negative = inhibition, usual class: inhibitors. 340,000 tested, 3.4% active. AID 651820; note: potency is the fitted concentration of half-maximal effect
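Antiviral activity was scored by luciferase reporter output from cells infected with HCVcc-Cre (~0.5 moi) in presence of compound, 44 h infection period, cells seeded 1,000/well 4 h prior.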
Pf growth 48h: P. falciparum growth inhibition at 48 hours (one generation). Potency, µM (highest dose often 28.7 µM), inactives show at the top dose activity change, negative = inhibition, usual class: inhibitors. P. falciparum luciferase growth in erythrocytes, 48 h. AID 504832. 310,000 tested, 5.9% active; note: potency is the fitted concentration of half-maximal effect
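Luciferase-expressing P. falciparum in infected erythrocytes (2% hematocrit, 0.1% parasitemia final) in RPMI 1640/0.5% Albumax were exposed to compound for 48 hours at 37 C, 5% CO2; growth read as luminescence.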
MARV entry inh: inhibitors of Marburg virus binding or cell entry; Marburg virus pseudotyped entry inhibition, cell reporter; 300,000 tested, 1.8% active; AID 540276; Potency, µM (doses to about 37.8 µM), for the others: top-dose activity change, negative = inhibition, usual class: inhibitors; calls by dose curve; tested in HEK293 cells; note: potency is the fitted concentration of half-maximal effect
Pf growth 96h: inhibits malaria parasite growth, 96 h. AID 504834. P. falciparum luciferase reporter growth, 96 h. Potency, µM (highest dose often 28.7 µM), for inactives: at the highest dose activity change, negative = inhibition, actives largely listed as inhibitors. 320,000 tested, 6.9% active; note: potency is the fitted concentration of half-maximal effect
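Readout is luminescence from an integrated firefly luciferase in P. falciparum. Red cells, 2% hematocrit and 0.05% parasitemia final, were cultured with compound through two parasite generations (96 hours) at 37 C, 5% CO2.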
HCMV antiviral: inhibitors of human cytomegalovirus; 410,000 tested, 4.5% active; AID 1259415; HFF cells, HCMV-luciferase reporter, 72 h; active compounds read low; activity change, negative = inhibition, % at 57.5 µM; in the data active = activity change below about -60%; inconclusive = no clear call, values can overlap the other calls; inactive = above about -39%
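Inhibition of viral replication was scored as loss of reporter luminescence in HFFs infected with HCMV-luciferase (MOI 1 PFU/cell) for 72 h; compounds tested at 2 doses, normalized to buffer and Salinomycin controls.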
Active calls of the source: *; ? = inconclusive; · = not tested or not shown; [ ] = remark or other dose. Unless noted, calls come from the whole dose curve; as a rule, active = well fitted inhibition curve with a large enough effect; inconclusive = small, poorly fitted or top-dose-only effect, or another doubt; inactive = no such curve, though single readings can be large or run the other way. % is set by controls: 0 for no effect and ±100 for the full control effect.

SMILES | LASV entry inh | HCV inh | Pf growth 48h | MARV entry inh | Pf growth 96h | HCMV antiviral
COc1cccc(-c2cnc(C(O)c3c(C)cccc3C)[nH]2)c1 (stereo unspecified) | · | · | · | · | · | -14
O=c1c2[nH]c3ccc(F)cc3c2ncn1CCCN1CCOCC1 | 9% | 15% | 3% | -6% | ? | 25
F/C(COc1ccc2c(c1)[nH]c1ccccc12)=C1/CN2CCC1CC2 | · | · | ? | · | 11µM* | ·
CCCCCc1c(-c2cccc(OC)c2)ncn1CCc1ccccc1OC | · | · | · | · | · | -95*
CCCCNC(=O)c1[nH]c2ccccc2c1Sc1ccc(C)cc1 | -24%[46.1 µM] | · | · | ? | · | 2
CC1=Nc2cc(C(=O)NCC3CCCO3)ccc2Sc2ccc(C)cc21 (stereo unspecified) | · | 11% | ? | · | -5% | -72*
O=C(Nc1ccc(F)c(S(=O)(=O)N2CCOCC2)c1)C1CCCCC1 | -11% | ? | 13µM* | ? | ? | -1
CC(C)C(NC(=O)c1ccco1)C(=O)NC1CCCCCC1 (stereo unspecified) | 25%[46.1 µM] | 2% | -3% | -1%[46.1 µM] | 1% | 9
Cc1ccc(Nc2nnc(-c3ccc(C)c(S(=O)(=O)NCc4nc5ccccc5[nH]4)c3)c3ccccc23)cc1 | ? | · | · | ? | · | 12
CC(=O)c1ccc(OC2(C)CCN(Cc3ccc4ccccc4c3)C2)cc1 (stereo unspecified) | · | · | · | · | · | -15
CCOc1ccc(N(CC(=O)Nc2cccnc2)S(=O)(=O)c2ccc(C)cc2)cc1 | ? | 4% | 13µM* | ? | 2% | -29
CCC(Sc1nnc(C)n2c1cc1sccc12)C(=O)Nc1ccccc1F (stereo unspecified) | -10%[46.1 µM] | · | · | · | · | -64*
O=C(NC1CCCCCCC1)c1ccco1 | 20% | -1% | 0% | ? | · | 44
Cc1ccc([C@H]2C[C@H](O)[C@@H](n3cc(COC(=O)c4ccccc4)nn3)CN2C(=O)c2cccs2)cc1 | 1%[46.1 µM] | · | · | · | · | 4
CCOC(=O)c1c(NC(=O)CSc2cn(CCNC(=O)c3ccccc3F)c3ccccc23)sc2c1CCCC2 | 14%[46.1 µM] | · | · | 3%[46.1 µM] | · | -5
CCOCCc1nn2c(=O)cc(COC(=O)c3ccc(NC(=O)C4CCCCC4)cc3)nc2s1 | -7%[46.1 µM] | · | · | · | · | -5
COc1ccc(NC(=O)CCN2CCN(S(=O)(=O)c3ccc(Cl)cc3)CC2)cc1 | 9% | -13% | ? | -33% | · | -38
C[C@@H]1CN([C@@H](C)CO)C(=O)c2cc(NC(=O)C3CCCCC3)ccc2O[C@@H](C)CCCCO[C@H]1CN(C)S(=O)(=O)c1ccc(Cl)cc1 | · | · | · | · | · | -29
O=C(CCC1CCCN(C(=O)c2ccc3c(c2)OCO3)C1)N1CCN(c2ccccn2)CC1 (stereo unspecified) | -26%[46.1 µM] | 10µM* | ? | ? | ? | -34
COc1ccc(C[C@H]2CN3C(=NC[C@H]3C)N2CCNC(=O)c2ccc(C)c(Br)c2)cc1 | · | ? | -6% | · | 3.7µM* | -18
CC1(C)CC(=O)C2=C(C1)N(c1ccccc1)C(N)=C(C#N)C2c1ccccc1 (stereo unspecified) | -33% | 4% | ? | -30% | ? | -25
Cn1c(SCC(=O)c2ccc(F)cc2)nnc1-c1ccccc1Br | -14%[46.1 µM] | · | · | ? | · | -16
Cc1ccc(OCC(=O)Nc2ccc(S(=O)(=O)N3CCOCC3)cc2)c(Br)c1 | ? | · | 10µM* | 14% | ? | 4
COc1ccc(NC(=O)C2(C)Cc3c(-c4ccc(N(C)C)cc4)ccnc3O2)cc1OC (stereo unspecified) | · | · | · | · | · | 18
CCCn1c(N)c(C(=O)CN(C)CC(=O)Nc2ccccc2CC)c(=O)[nH]c1=O | · | 1% | -12% | · | -27% | -103*
SMILES | LASV entry inh | HCV inh | Pf growth 48h | MARV entry inh | Pf growth 96h | HCMV antiviral
Cc1ccnc(NC(=O)Nc2ccc3c(c2)N(C)C(=O)CS3)c1 | ? | ? | 100% | ? | 13µM* | 29
CCOC(=O)N1CCN(C(=O)c2ccc3c(c2)N=C(C)c2cc(Cl)ccc2S3)CC1 | · | ? | 9.3µM* | · | ? | ?
Cc1nc2c(-c3ccc(F)cc3)c(C)nn2c(C)c1CCC(=O)NCc1ccc(Cl)cc1 | -18%[46.1 µM] | · | · | -2%[46.1 µM] | · | -3
Brc1cc2c(cc1C1OCCCO1)OCO2 | ? | 17% | · | ? | · | 15
CC1CC(=O)C2=C(C1)Nc1ccccc1SC2c1ccc(F)cc1 (stereo unspecified) | -16% | 3% | 12µM* | -17% | 4.1µM* | 27
CCN(CC)c1ccc(NC(=O)c2ccccc2Br)cc1S(=O)(=O)Nc1ccccc1OC | ? | ? | 15µM* | ? | 0% | -26
CC(=O)NS(=O)(=O)c1ccc(NC(=O)c2ccccn2)cc1 | 7%[46.1 µM] | 10% | -13% | 0%[46.1 µM] | 30% | -23
COCCN(CCOC)S(=O)(=O)c1ccc(C(=O)Nc2ccc(S(=O)(=O)Nc3nccc(C)n3)cc2)cc1 | · | 22% | ? | · | -20% | -38
O=C(CN1C(=O)COc2ccc(S(=O)(=O)N3CCOCC3)cc21)N1CCN(c2ccc(Cl)cc2)CC1 | -5%[46.1 µM] | · | · | 2%[46.1 µM] | · | -9
COc1ccc2[nH]c(=O)c(C(c3nnnn3C(C)(C)C)N(Cc3ccco3)CC3CCCO3)cc2c1 (stereo unspecified) | -10% | 13% | 9.3µM* | ? | 5.9µM* | -31
O=S(=O)(c1ccc(Cl)cc1)N1CCCC(c2nc(-c3ccc(F)cc3)no2)C1 (stereo unspecified) | · | 13% | ? | · | -10% | 20
Cc1sc(NC(=O)c2ccccc2)c(C(c2ccc(Cl)cc2)N2CCN(CCO)CC2)c1C (stereo unspecified) | ? | ? | 8.3µM* | ? | 8.3µM* | 3
Cc1ccccc1NC(=O)COc1ccc2oc3c(c2c1)CCCC3 | 5%[46.1 µM] | · | · | 0%[46.1 µM] | · | 9
COc1ccc(/C=C2\C(=O)c3ccccc3OC2c2ccccc2)cc1 (stereo unspecified) | · | -28% | ? | · | ? | 1
Cc1ccc2nc(-c3ccc(NC(=O)COC(=O)c4ccc([N+](=O)[O-])o4)cc3)sc2c1 | 7.1µM* | 13% | 225% | 4µM* | 223% | ?
O=C(Nc1ccc(Br)cc1)c1ccc(F)c(S(=O)(=O)NC2CCCCCC2)c1 | ? | · | · | · | · | -98*
COc1cccc(C(=O)NC(=S)Nc2ccccc2N2CCCCC2)c1 | · | ? | 7.4µM* | · | ? | -32
COCc1cc(Sc2ccc(Cl)cc2Cl)nc(-c2ccccc2)n1 | -15% | -5% | 12µM* | -23% | ? | -13
CCCCn1c(NC(=O)c2ccccc2)nc2ccccc21 | ? | 13µM* | ? | ? | 4.7µM* | -27
O=C1CC(c2ccc3c(c2)OCO3)C2=C(CCCC2=O)N1 (stereo unspecified) | -14% | 21% | 1% | -1%[46.1 µM] | 3% | -9
